Bioassay records from PubChem BioAssay.
Hits are enriched below; roughly 27% of the tested compounds scored in any of these assays.
CYP2C19 inh = blockers of cytochrome P450 2C19 activity – biochemical, luminescence, ADME assay, primary screen. 96,000 compounds, 21% hits. CYP2C19 Supersomes, luciferin-H EGE luminescence, 30 min. inhibition, % at 5 µM;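 active means CYP2C19 inhibition above a set limit at 5 µM in the primary screen, cut at about 50% in these data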;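 further: plate controls were negative control wells for no effect and 2.5 mM tranylcypromine positive control for full effect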
Target sequence (P33261 whole entry, looked up): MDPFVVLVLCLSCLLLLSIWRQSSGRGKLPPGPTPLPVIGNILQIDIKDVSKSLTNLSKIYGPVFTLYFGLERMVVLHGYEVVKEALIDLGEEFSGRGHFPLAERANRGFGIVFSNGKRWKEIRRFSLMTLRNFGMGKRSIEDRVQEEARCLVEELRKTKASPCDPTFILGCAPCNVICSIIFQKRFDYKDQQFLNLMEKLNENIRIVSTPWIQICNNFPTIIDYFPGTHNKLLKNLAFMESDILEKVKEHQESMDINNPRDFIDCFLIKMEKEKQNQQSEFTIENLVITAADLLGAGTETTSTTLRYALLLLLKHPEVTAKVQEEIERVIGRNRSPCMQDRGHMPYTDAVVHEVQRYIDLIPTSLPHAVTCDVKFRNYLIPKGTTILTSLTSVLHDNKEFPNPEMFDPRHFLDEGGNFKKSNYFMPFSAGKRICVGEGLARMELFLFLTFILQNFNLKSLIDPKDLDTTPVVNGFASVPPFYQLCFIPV
Cav3 T inh = Cav3.2 calcium influx blockers – cell-based, Fluo-4 calcium fluorescence, FDSS, MLSMR library, primary screen; Cav3.2-expressing cells; stronger effect = lower value; AID 449739, 2010; Voltage-dependent T-type calcium channel subunit alpha-1H (Homo sapiens), O95180; B-score at 10 µM; 100,000 compounds, 4% hits;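 active means single-dose well whose peak fluorescence ratio is a statistical outlier from its plate by either plate-standardised score or position-corrected B-score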
CYP2C9 activ = human CYP2C9 activators, primary screen, biochemical, luminescence; recombinant CYP2C9, luciferin-H conversion; stronger effect = higher value; factor 1 = untreated enzyme, 0 = blocked; activation factor at 5 µM; 96,000 compounds, 1.4% hits; AID 1024, 2008;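 active means activation factor of 2 or more for CYP2C9 at a 5 µM dose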;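 further: 0 = sulfaphenazole-blocked wells and 1 = vehicle-only wells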
CYP2C19 act = human CYP2C19 activators, primary screen, biochemical, luminescence; 96,000 tested, under 10 active; activation factor at 5 µM; Cytochrome P450 2C19 (Homo sapiens), P33261; AID 1025, 2008; recombinant CYP2C19, luciferin-H EGE luminescence; stronger effect = higher value; 0 = fully inhibited enzyme, 1 = untreated enzyme;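 active means activation factor of at least 2 at 5 µM in the primary screen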;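 further: 0 = wells with 2.5 mM tranylcypromine and 1 = vehicle-only wells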
CYP2C9 inhib = blockers of cytochrome P450 2C9 activity – biochemical, luminescence, ADME assay, primary screen; P11712; CYP2C9 Supersomes, luciferin-H conversion; inhibition, % at 5 µM; 96,000 compounds, 20% hits; AID 777, 2007;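 active means blocking of liver enzyme CYP2C9 beyond about 50% at 5 µM, limit read from the data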
Numbers without * were called inactive; . = no result shown.

SMILES	CYP2C19 inh	Cav3 T inh	CYP2C9 activ	CYP2C19 act	CYP2C9 inhib
CCCCCN(CCCCC)C(=O)C(CCC(=O)O)NC(=O)c1ccc(Cl)c(Cl)c1 (configuration not stated)	.	-8.52*	.	.	.
COc1ccc(CN(C(=O)CSc2nnc(-c3ccc(F)cc3)o2)c2ccc(F)cc2)cc1	54.2*	-6.52*	0.3	0.5	67.9*
CC(C)(C)CC(C)(C)NCC(O)COc1ccc2c(c1)CCC2 (configuration not stated)	.	-8.32*	.	.	.
N=c1ccccn1CC(O)COc1ccccc1 (configuration not stated)	4.1	0.0413	1.1	1	-7.2
COC(=O)CCC(=O)c1oc2ccc(Cl)cc2c1NC(=O)CCCN1C(=O)c2ccccc2C1=O	67.0*	-1.32	0.2	0.3	79.9*
COc1cc2cc(CN(CCO)S(=O)(=O)c3ccccc3Cl)c(=O)[nH]c2cc1OC	12.1	0.756	0.4	0.9	55.3*
Cc1cc(C)n(-c2ccc(C(=O)OCC(=O)Nc3ccc(Cl)c(S(=O)(=O)N(C)C)c3)cc2)n1	83.3*	-3.58	1.7	0.2	-68.8
Cc1cccc(NC(=O)c2cc(NC(=O)CCCC(=O)O)ccc2Cl)n1	1.4	-0.49	1.3	1	-33.1
N#CCCN1CCN(S(=O)(=O)c2ccc(S(=O)(=O)N3CCOCC3)cc2)CC1	-13.6	0.389	1	1.1	-1.4
COCCN1C(=O)N[C@@H](c2ccccc2)[C@H](C(=O)OC)[C@H]1C	.	-1.04	.	.	.
CCc1c(C(=O)Nc2cc(C)cc(C)c2)[nH]c(C)c1C(C)=O	44.3	-0.487	0.4	0.6	59.7*
CC1CC(NC(=O)C2(C)CC2(Cl)Cl)CC(C)(C)C1 (configuration not stated)	6.6	-1.33	1	0.9	4.4
COC(=O)c1ccc(CSc2nnc(Nc3ccccc3OC)s2)o1	49.9	-1.31	1.6	0.5	-57.6
COc1cc(OC)c(C2Oc3nc(SC)nnc3-c3ccccc3N2C(C)=O)cc1OC (configuration not stated)	8.6	0.486	0.8	0.9	22.1
CC(=O)N1CCCc2cc(S(=O)(=O)NCc3ccc(C)cc3)ccc21	81.6*	0.446	1	0.2	0.0
CC(C)(C)NC(=O)COC(=O)c1cc(F)c(F)cc1Cl	76.9*	1.08	1	0.2	1.2
CCN(CC)Cc1c[nH]c2c(C(=O)OC)cccc12	.	0.37	.	.	.
COC(=O)c1cn(NC(=O)C2CCCO2)c(=O)c2ccccc12 (configuration not stated)	.	0.36	.	.	.
O=CNCC(=O)NCCc1ccc(Cl)cc1	1.8	-0.504	0.9	1	8.3
COc1ccc(F)cc1CN1CCN(c2cc(C)nc3c4c(C)cc(C)nc4nn23)CC1	7.4	-7.75*	1	0.9	4.5
Fc1ccc(CSc2nnc(CN3CCOCC3)n2-c2ccccc2)c(Cl)c1	38.9	0.0605	0.8	0.6	15.9
COC(=O)c1cc(OC)c(OC)cc1NC(=S)N1CCC(C(N)=O)CC1	-9.1	0.0028	1.2	1.1	-19.0
COC(=O)c1cc(Cl)c(NC(=O)/C=C/c2ccc(OC)c(OC)c2)cc1OC	11.2	0.29	0.9	0.9	14.7
CCC(=O)N1CCN(c2ccc(Cl)cc2NC(=O)c2ccc(N3CCCC3)c([N+](=O)[O-])c2)CC1	41.5	0.964	0.6	0.6	36.0
O=C(CSCc1ccc(Cl)cc1)N/N=C/c1ccc(OCC(=O)Nc2ccccc2)cc1	-11.6	0.178	1	1.1	4.8
SMILES	CYP2C19 inh	Cav3 T inh	CYP2C9 activ	CYP2C19 act	CYP2C9 inhib
COc1cc(S(=O)(=O)N(Cc2ccco2)C2CCCC2)ccc1-n1cnnn1	98.4*	-1.33	0.3	0	74.2*
COC(=O)c1[nH]c2ccc(Cl)cc2c1NC(=O)CN1CCc2cc(OC)c(OC)cc2C1	86.6*	0.0147	0.1	0.1	89.4*
Cc1ccc(-n2c(-c3ccccc3)cc(=O)nc2C)cc1	.	0.526	1.1	.	-8.4
COc1ccc(CNC(=O)CN(c2cccc(OC)c2)S(C)(=O)=O)cc1	86.7*	-1.17	0.8	0.1	16.9
COc1ccc(CNc2oc(Cc3cccc4ccccc34)nc2C#N)cc1	79.4*	-7.01*	0	0.2	95.7*
CN(c1nc2c(c(=O)n(C)c(=O)n2C)n1CC(=O)c1ccccc1)C1CCCCC1	45.6	-0.767	0.3	0.5	65.8*
Oc1c(C(Nc2ccccn2)c2ccccn2)ccc2cccnc12 (configuration not stated)	48.0	.	0.3	0.5	67.0*
CCS(=O)(=O)N1CCC(NC(=O)c2cc(OC)cc(OC)c2)CC1	17.2	.	1	0.8	-0.6
CN(C)c1ccc(NC(=O)CN2CCC(N3CCCCC3)CC2)cc1	-10.5	-0.0791	1.2	1.1	-20.1
COCCCNC(=O)c1ccc(Cn2c(=O)c3ccccc3n(Cc3ccc(C)cc3)c2=O)cc1	47.1	-1.36	0.5	0.5	54.0*
CC(NC(=O)COC(=O)c1cn(-c2ccccc2)nc1-c1cccs1)c1ccccc1 (configuration not stated)	31.6	-2.57	0.3	0.7	66.8*
CSc1nc(N2CCOCC2)c2c3c(sc2n1)CCCC3	8.6	-2.95	0.5	0.9	47.9
CCCn1cc(SCC(=O)NCc2ccc3c(c2)OCO3)c2ccccc21	28.5	-2.3	0.6	0.7	41.9
CC1CC(C)CN(c2ncc3c(n2)CC(c2ccccc2)CC3=O)C1 (configuration not stated)	74.4*	-2.49	0.1	0.3	89.7*
Cc1ccc(CN2[C@@H](CC(C)C)COCCS2(=O)=O)cc1	.	-0.354	.	.	.
c1ccc(OCc2nc3ccccc3[nH]2)cc1	74.3*	-0.0245	0.8	0.3	15.1
CCOC(=O)c1c(-c2cccc(C)c2)csc1NC(=O)C1CC=CCC1C(=O)O (configuration not stated)	0.0	-8.85*	1	1	1.2
CCOc1ccc2oc(-c3ccccc3)c(C(=O)N3CCN(CCO)CC3)c2c1	39.5	0.266	0.2	0.6	82.0*
O=C1C2CCCN2C(c2cccs2)N1c1ccc(Cl)cc1 (configuration not stated)	22.1	-0.0448	0.8	0.8	17.6
COc1ccc(-n2c(C)nn(C)c2=O)cc1	2.6	0.166	1	1	-2.9
CCCC(=O)NC(C)c1nc2ccccc2n1C (configuration not stated)	2.5	0.716	1	1	1.9
CCn1c(=O)n(CC)c2cc(S(=O)(=O)NCCOc3ccccc3)c(C)cc21	51.3*	-0.277	0.3	0.5	72.0*
COC(=O)C(F)(F)Sc1c(C)[nH]c2ccccc12	.	1.11	.	.	.
CC(C)NC(=O)CN(C(=O)CCC(=O)Nc1ccccn1)c1ccc(F)c(Cl)c1	66.4*	-0.728	0.7	0.3	31.4
